The text below walks through data of PubChem BioAssay AID720519 (National Center for Advancing Translational Sciences (NCATS), 2013).

Results filed as inconclusive are left out. A call without a number means that no potency is given here. Calls of active or inactive are those of the source. The call rests on the fitted dose curve; in most records, active means well fitted activation curve with a large enough effect; inconclusive means small, poorly fitted or top-dose-only effect; inactive means flat fitted curve, though single readings scatter.

The test can be described thus: qHTS for Inhibitors of Cell Surface uPA Generation: Confirmatory Assay for Cherry-picked Compounds. In outline: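 RAW 264.7 cells at 4000/well, incubated overnight, then treated with compounds. After 24 h at 37 C, viability was read by ATPlite luminescence. An increase in signal indicates blocked uPA-dependent LF entry.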

For the compound `O=C(NCCN1CCOCC1)c1ccccc1Cl`, the Potency result is “inactive”. On to `CC(=O)n1cc(/C=N/NC(=O)c2ccc([N+](=O)[O-])cc2)c2ccccc21`, for which the Potency entry was “inactive”. Next, `COC(=O)CCNS(=O)(=O)c1ccc2nsnc2c1`: “inactive”; `CCN(CC)C(=O)Cn1cc(/C=C(\C#N)C(=O)NC2CC2)c2ccccc21`: “inactive”.

With `O=C(COc1ccccc1F)NCC(c1ccc(F)cc1)N1CCOCC1` (stereo unspecified), the Potency entry was “inactive”. The value for `O=C(Nc1ccc2c(c1)CCC2)Nc1ccc2c(c1)OCO2` was “inactive”. With `COc1cccc(NC(=O)N2C3CCCC2CC(NC(C)=O)C3)c1` (stereo unspecified), the Potency result is “inactive”.

Take `COc1ccc(C(C)=O)cc1CSC(=N)N`: the Potency result is “inactive”. Take `O=C(NCCN1CCOCC1)c1ccc2c(c1)N(Cc1ccc(Cl)cc1)CCS2`: the Potency entry is “inactive”.

In the case of `Cc1ccccc1-c1nnc(SCC(=O)NCC2CCCO2)o1` (stereo unspecified), the Potency entry was “inactive”. Next, `Cc1ccc(NC(=S)N2CCN(Cc3ccc4c(c3)OCO4)CC2)c(C)c1`: “inactive”. Turning to `COCCNS(=O)(=O)c1cc(OC)c(C)cc1C`, the Potency entry was “inactive”.

Regarding `CC1CS(=O)(=O)CCN1N=Cc1ccc([N+](=O)[O-])o1` (stereo unspecified), the Potency entry was “inactive”. The value for `COCCNC(=O)COCc1cc(-c2ccc3c(c2)OCO3)on1` was “inactive”; that for `NC(=O)c1cc2c3ccccc3ccn2c1-c1ccccc1` was “inactive”; that for `[N-]=[N+]=NC1C[C@H](n2ccc(=O)[nH]c2=O)O[C@@H]1CO` (stereo partly specified) was “inactive”.

As to `CC(=O)N1CCN(C(=O)CSc2cc(C)c(Br)cc2C)CC1`, the Potency result is “inactive”. Next, `C[N+]1(CC(O)c2ccccc2)CCCCCC1` (stereo unspecified): “inactive”. As to `CCOC(=O)N1CCN(c2c(NCCCN3CCCCCC3)c(=O)c2=O)CC1`, the Potency result is “inactive”. As for `CC(C)N1CCc2c(sc(NC(=O)Cc3ccccc3)c2C(N)=O)C1`, the Potency entry was “inactive”. For the compound `N#Cc1ccccc1Sc1ccccc1C(=O)Nc1ccc(Br)cc1`, the Potency result was “inactive”. Regarding `CN(CC(=O)NCc1ccco1)CC(=O)Nc1c(Cl)cccc1Cl`, the Potency result is “inactive”.

Turning to `COc1ccc(CNCCC2(C(C)C)CCOC(C)(C)C2)cc1` (stereo unspecified), the Potency entry was “inactive”. The value for `CCc1nnc(NC(=O)CSc2nnnn2-c2cccc(C(C)=O)c2)s1` was “inactive”; that for `O=C(CSc1nnnn1-c1cccc(F)c1)Nc1nc2ccccc2s1` was “inactive”. Consider `O=C(/C=C/c1ccc(O)c(O)c1)O[C@@H]1C[C@](O)(C(=O)O)C[C@@H](O)[C@H]1O`, for which the Potency entry is “inactive”. Next, `COc1ccc(/C=C/C(=O)Nc2ccccc2Cl)cc1S(=O)(=O)N1CCOCC1`: “inactive”. Regarding `O=C(C1=C[C@H](c2ccccc2)C[C@H](OCCCCO)O1)N1CCN(Cc2ccc3c(c2)OCO3)CC1`, the Potency result was “inactive”. The value for `COc1ccc(N2CCN(S(=O)(=O)c3ccc4c(c3)NC(=O)CS4)CC2)cc1` was “inactive”; that for `Cc1ccn(CCC(=O)N2CCc3ccccc32)n1` was “inactive”; that for `COc1ccccc1N1CCN(CC(=O)c2c(C)[nH]c3ccccc23)CC1` was “inactive”.

Take `O=C(CSc1ccc(Cl)cc1)Nc1ccc(C2SCCS2)cc1`: the Potency result is “inactive”.

Take `O=C(NCc1ccco1)/C(=C\c1cccs1)NC(=O)c1ccccc1`: the Potency entry is “inactive”.

For the compound `Cc1cc(C)n2nc(CNS(=O)(=O)c3ccc(F)c(C)c3)nc2n1`, the Potency result is “inactive”. In the case of `COc1cc(CN2CCN(S(=O)(=O)c3ccccc3)CC2)cc(OC)c1OC`, the Potency entry was “inactive”. Regarding `O=C(Nc1cccc(-c2nn[nH]n2)c1)c1ccc(Cl)s1`, the Potency result was “inactive”. Take `COc1cc2c(cc1OC)CN(C(=O)c1ccc(-c3ccccc3)cc1)CC2`: the Potency result is “inactive”. As to `Cc1ccccc1NC(=O)N1CCN(c2ncccn2)CC1`, the Potency result is “inactive”. Next, `O=C(Nc1ccc(N2CCOCC2)cc1)c1ccc(Cl)c(S(=O)(=O)N2CCCC2)c1`: “inactive”; `Cc1cnc(C(=O)OCC(=O)Nc2ccc3c(c2)OCCO3)cn1`: “inactive”.

On to `CC1(NC(=O)CSc2nnc(-c3c[nH]c4ccccc34)n2C2CC2)CCS(=O)(=O)C1` (stereo unspecified), for which the Potency entry was “inactive”. Next, `COc1ccc(C2=NS(=O)(=O)N(C)C(C(=O)NCc3ccccn3)=C2)cc1`: “inactive”; `COc1ccc(C[C@@H]2OC3(C=CC(=O)C=C3)O[C@H]2Cc2ccc(OC)cc2)cc1`: “inactive”; `COc1ccc(CCNC(=O)Cn2cccc2C(=O)c2ccccc2)c(OC)c1`: “inactive”. Consider `Cc1ccc(S(=O)(=O)NC(=O)Nc2nccs2)cc1`, for which the Potency result is “inactive”.

As for `CCOc1ccc(N(CC(=O)Nc2ccc(CC)cc2)S(=O)(=O)c2c(C)[nH]c(=O)[nH]c2=O)cc1`, the Potency entry was “inactive”.

For the compound `Cc1cc(C)nc(N2N=C(C(F)(F)F)CC2=O)n1`, the Potency result was “inactive”. `O=C(COC(=O)C1CC2C=CC1C2)NCc1ccccc1Cl` (stereo unspecified): the Potency entry is “inactive”. As to `COCCN1C(=O)C(=O)/C(=C(/O)c2ccc(S(=O)(=O)N3CCOCC3)cc2)C1c1cccc([N+](=O)[O-])c1` (stereo unspecified), the Potency result is “inactive”. In the case of `CCC(COC)NC(=O)CCc1nnc(Cc2c[nH]c3ccccc23)o1` (stereo unspecified), the Potency entry was “inactive”. The value for `O=C(c1cc(COc2c(F)cccc2F)on1)N1CCc2ccccc2C1` was “inactive”.

`O=C(CSc1nncs1)NC(=O)NCc1ccco1`: the Potency result is “inactive”.

For `COc1cccc(C(=O)NCC(c2ccco2)N2CCc3ccccc3C2)c1` (stereo unspecified), the Potency result was “inactive”.

Turning to `COc1cccc(NC(=O)CSc2nc3ncc(Br)cc3[nH]2)c1`, the Potency entry was “inactive”.

In the case of `Cc1ccc(/C=N/NC(=O)c2ccc3nc[nH]c3c2)s1`, the Potency entry is “inactive”. Regarding `Fc1ccc(CNc2ccccn2)cc1`, the Potency result is “inactive”. The value for `COc1ccc2[nH]cc(S(=O)(=O)c3ccc(C(C)C)cc3)c(=O)c2c1` was “inactive”. For `Cc1ccc(C)c(NC(=O)CCN2CCN(c3ccccc3F)CC2)c1`, the Potency entry was “inactive”. Next, `COc1ccc(C(=O)N2CCN(c3ccc(C(C)=O)cc3)CC2)cc1S(=O)(=O)N1CCCC1`: “inactive”; `O=C(Nc1cccc(C2=NCCN2)c1)Nc1cccc(C2=NCCN2)c1`: “inactive”; `COc1cc(CN2CCN(c3ncccn3)CC2)cc(OC)c1`: “inactive”. The value for `CC(C)(C)C(=O)NCCc1nc2ccccc2n1CC(=O)c1ccc(Cl)cc1` was “inactive”; that for `O=C(CN1C(=O)CSCC1=O)NCc1ccc(F)cc1` was “inactive”; that for `Cc1ccc(C(CC(=O)N2CCCC2)c2ccccc2)c(O)c1` (stereo unspecified) was “inactive”. The value for `O=C(COC(=O)c1cc([N+](=O)[O-])ccc1NCCO)NCc1cccs1` was “inactive”; that for `O=C(CC1(O)C(=O)Nc2ccccc21)c1cccc(Br)c1` (stereo unspecified) was “inactive”. In the case of `CCOCCOc1cc(NCc2ccccc2)c2ncn(C(C)C)c2c1`, the Potency result is “inactive”. For the compound `COc1ccc(NS(=O)(=O)c2c(C)n(C)c(=O)n(C)c2=O)cc1OC`, the Potency result is “inactive”.

For `Cc1ccc(C(O)(COC(=O)C(C)C)COC(=O)C(C)C)c(O)c1`, the Potency entry is “inactive”. Next, `CCOC(=O)C(CC)n1cnc2c(nnn2-c2ccccc2)c1=O` (stereo unspecified): “inactive”; `O=C(CCN1CCN(c2ccccc2F)CC1)Nc1ccc(F)cc1`: “inactive”; `O=C(NCCc1cn2ccsc2n1)c1cccs1`: “inactive”. Next, `Cc1ccc(C(=O)NNC(=O)CNc2cccc(Cl)c2)cc1`: “inactive”; `CCC(=O)N1CCC(NC(=O)Nc2ccc(OC(F)(F)F)cc2)CC1`: “inactive”. Next, `COc1cc(SC)ccc1C(=O)OCc1nc2ccsc2c(=O)[nH]1`: “inactive”. Consider `CC(C)C[C@H]1CN([C@@H](CC(C)C)CN2CCCC2CN2C(=S)NC[C@@H]2Cc2ccc(O)cc2)C(=S)N1CC1CCCCC1` (stereo partly specified), for which the Potency result was “inactive”.
